# Screening results (PubChem BioAssay)
# Shown are actives, neighbours in structure and some others; about 12% of the full set was active somewhere.
# Sfp inh: Sfp phosphopantetheinyl transferase inhibition; Q9F4F7; Biochemical Sfp PPTase activity, qHTS; Potency, µM, for the others: largest response in the series, negative = inhibition, hits mostly inhibitors; 3.5% of 310,000 active; AID 1490;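 further: the enzyme is Sfp with the accession as filed and its product quenches rhodamine fluorescence; 0% = enzyme reaction without inhibitor and -100% = no enzyme wells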
#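 With Hepes-Na pH 7.6 buffer containing 10 mM MgCl2, Sfp (15 nM) modified BHQ-2-YbbR (12.5 uM) using rhodamine-CoA (5 uM). Two reads 30 minutes apart at 525/598 nm yielded each well's rate.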
# BAZ2B inh: BAZ2B (human) inhibition | AID 504333 | Potency, µM (highest dose often 114 µM), for inactives: at the top dose activity change, negative = inhibition, usual class: inhibitors | Q9UIF8 | AlphaScreen BAZ2B-H3K14Ac peptide displacement | 4.4% of 360,000 active; further: on the % scale 0 is the no-effect control and ±100 the full control effect; nearly all actives have a fitted effect of over 60% in size
#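 AlphaScreen luminescence quantifies BAZ2B engagement of H3K14Ac peptide; the protein and biotinylated peptide are both at 50 nM final, buffer PBS pH 7.4 with 0.01% Tween-20, all steps at room temperature.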
# JMJD2A Tudor: blocks the human JMJD2A Tudor domain. AlphaScreen JMJD2A-Tudor / H3K4me3 peptide binding. Potency, µM (series often up to 114 µM), inactives show at the top dose activity change, negative = inhibition, hits mostly inhibitors. 4.4% of 390,000 active. AID 504339. O75164; further: on the % scale 0 is the no-effect control and ±100 the full control effect; nearly all actives have a fitted effect of over 50% in size
# PLK1 PBD inh: blocks phosphopeptide binding to human PLK1 polo-box domain. Potency, µM, inactives show max response, negative = inhibition, hits mostly inhibitors. P53350. 2.8% of 360,000 active. Plk1 PBD binding of FITC phosphopeptide, fluorescence polarization; further: series mostly up to about 57 µM; on the % scale 0 is the no-effect control and ±100 the full control effect; nearly all actives have a fitted effect of over 65% in size
# HP1b binding inh: HP1-beta chromodomain-methylated histone interaction inhibition. 0.56% of 390,000 active. Potency, µM (doses to about 114 µM), for the others: at the highest dose activity change, negative = inhibition, most hits filed as inhibitors. P83916. AlphaScreen HP1-beta / biotin-H3K9me3 peptide binding; further: nearly all actives have a fitted effect of over 70% in size
# Target sequence (P83916 whole entry, looked up): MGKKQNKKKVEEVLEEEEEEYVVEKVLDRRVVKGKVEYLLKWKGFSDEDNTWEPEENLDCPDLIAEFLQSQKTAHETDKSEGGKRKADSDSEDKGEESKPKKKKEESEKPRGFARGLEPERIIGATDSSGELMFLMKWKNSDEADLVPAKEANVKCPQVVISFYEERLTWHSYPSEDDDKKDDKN
#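 Compound inhibition of the preformed complex between 50 nM HP1-beta and 50 nM biotinylated H3K9me3 peptide was read by AlphaScreen. Buffer was PBS pH 7.4 with 0.01% Tween-20. Incubations ran 30 min at room temperature, with 10 ug/mL donor/acceptor beads.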
# G9a inh: inhibitors of human histone lysine methyltransferase G9a; AID 504332; G9a H3K9 monomethylation, AlphaScreen, 2 h; Potency, µM (titrated, usually from 102 µM), inactives show at the top dose activity, negative = inhibition, hits mostly inhibitors; Q96KQ7; 8.8% of 350,000 active; further: on the % scale 0 is the no-effect control and ±100 the full control effect; nearly all actives have a fitted effect of over 75% in size
# Target sequence (Q96KQ7 913-1193 limits assumed): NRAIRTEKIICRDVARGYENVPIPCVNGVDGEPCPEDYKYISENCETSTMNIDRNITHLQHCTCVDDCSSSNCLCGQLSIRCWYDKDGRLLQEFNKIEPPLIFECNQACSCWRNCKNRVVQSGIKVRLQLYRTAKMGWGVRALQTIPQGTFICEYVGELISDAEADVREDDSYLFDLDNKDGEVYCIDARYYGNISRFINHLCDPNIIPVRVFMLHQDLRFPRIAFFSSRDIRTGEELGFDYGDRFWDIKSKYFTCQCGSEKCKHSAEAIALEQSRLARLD
#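 Enzyme 20 nM + cpd, 15 min RT; add b-H3K9 pep 500 nM / SAM 20 uM; 2 h RT; anti-H3K9me1 Ab 0.5 ug/mL + SA donor / anti-rabbit acceptor beads 20 ug/mL each, 10 min; AlphaScreen read.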
# Starred values were filed as active, the others as inactive; u = inconclusive; x = no result given; [ ] = remark or other dose. The call rests on the fitted dose curve; in most records, active means well fitted curve in the direction sought with a large enough effect; inconclusive means small, poorly fitted or top-dose-only effect, or another doubt; inactive means no such curve, though single readings can be large; an effect the other way counts as inactive or inconclusive. Potency means the concentration at half of the fitted maximal effect.
SMILES,Sfp inh,BAZ2B inh,JMJD2A Tudor,PLK1 PBD inh,HP1b binding inh,G9a inh
O=C(Oc1coc(CSc2ncccn2)cc1=O)c1ccco1,89.1µM*,x,-8.4%,-11.5%,42.9%,-6.8%
CCc1cccc(C)c1NC(=O)C(NS(=O)(=O)c1ccc2c(c1)CCC(=O)N2)c1ccccc1 (stereo not drawn),x,-6.4%,-9.4%,x,27.6%,-3.1%[59 µM]
Cc1ccc(/C=C/C(=O)OCC(=O)Nc2ccc3[nH]c(=O)[nH]c3c2)o1,x,6.1%,-16.4%,-0.4%,15.7%,39.8µM*
COc1ccc(C)cc1NC(=O)COC(C)=O,-14.9%,-3.0%,-7.5%,-0.5%,16.8%,-7.0%[59 µM]
CCN(CC)S(=O)(=O)c1ccc2c(c1)N(CC(=O)Nc1c(C)cc(C)cc1C)C(=O)C1CCCN21 (stereo not drawn),x,0.1%,-19.5%,x,-1.6%,6.4%[59 µM]
CCSC1=NSC2=NC(=O)/C(=C\c3coc4ccccc4c3=O)C(=N)N12,-15.4%,u,10.3%,16.8µM*,70.1%,u
Cc1ccc(N(CC(=O)Nc2ccccc2-c2ccccc2)S(=O)(=O)c2ccccc2)c(C)c1,14.4%,-26.6%,-14.3%,-21.2%,8.0%,8.91µM*
COc1ccccc1NC(=O)CCC(=O)Nc1cc(OC)c(NC(=O)c2cccs2)cc1OC,-9.1%,1.0%,79.4µM*,26.7µM*,-4.8%,-7.7%
Oc1ccc(Br)cc1/C=N/n1c(C2CCCCC2)n[nH]c1=S,-2.4%,u,u,26.7µM*,-18.4%,50.1µM*
O=C(O)c1cnccn1,u,44.7µM*,25.1µM*,-11.2%,u,8.91µM*
O=C(CSc1nc2ccccc2[nH]1)NCC1CCCO1 (stereo not drawn),-2.8%,-7.7%,-7.1%,-5.6%,17.6%,31.6µM*
Cc1ccc(-n2cccc2/C=C2\C(=N)N3N=C(c4ccco4)SC3=NC2=O)cc1,-28.2%,35.5µM*,u,29.9µM*,-2.7%,10µM*
COc1cccc2oc(-c3ccco3)cc(=O)c12,2.5%,-1.9%,-7.6%,21.2µM*,41.0%,5.62µM*
c1csc(C2=NC(c3ccncc3)=Nc3ccccc3N2)c1,x,u,-33.0%,x,0.7%,-40.7%[59 µM]
COc1cccc2sc(Nc3nc(-c4ccccn4)cs3)nc12,-19.8%,50.1µM*,x,x,x,-10.1%
Clc1ccc(OCc2nnc(SCCN3CCCCC3)n2Cc2ccco2)cc1,25.1µM*,89.1µM*,u,-13.3%,13.0%,u
COc1cc(CCNC2=CC(=O)c3ncccc3C2=O)ccc1O,x,x,-21.5%,-8.6%,-0.1%,x
CCOc1ccc(C(=O)N2CCC(c3noc(-c4ccc(S(=O)(=O)N5CCCC5)cc4)n3)CC2)cc1,x,-12.4%,-24.5%,x,35.0%,4.2%[59 µM]
Oc1[nH]c2ccccc2c1N=Nc1ccccn1,x,x,-25.7%,0.8%,28.6%,x
O=[N+]([O-])c1ccccc1COc1ccc(Cl)c2cccnc12,8.6%,2.2%,-25.8%,23.8µM*,20.7%,13.3%[2.33 µM]
COc1ccccc1CNC(c1ccccc1)c1ccccc1,-7.1%,51.3%,49.2%,2.4%,121.5%,110.6%
CN1CCN(C(=S)c2ccc(-c3cccc(Cl)c3Cl)o2)CC1,-13.1%,u,28.2µM*,-2.3%,44.7µM*,39.8µM*
CN(CCCCOc1ccc(F)cc1)Cc1ccccc1,-24.0%,79.4µM*,22.4µM*,-0.6%,u,x
CC1CCc2[nH]c3ccc(C(=O)N(C)CC(=O)Nc4ccc(F)cc4)cc3c2C1 (stereo not drawn),2.4%,u,u,-4.1%,u,u
CCN1CCN(Cc2ccc(NC(=O)c3cc(NC(=O)c4cncc(-c5cccs5)c4)cc(OC)c3)cc2C(F)(F)F)CC1,u,35.5µM*,44.7µM*,3.1%,u,50.1µM*
SMILES,Sfp inh,BAZ2B inh,JMJD2A Tudor,PLK1 PBD inh,HP1b binding inh,G9a inh
Cc1cccc(N2CCN(C(=O)Cn3ncc4c([nH]c5ccccc54)c3=O)CC2C)c1 (stereo not drawn),x,-0.4%,-10.9%,x,11.3%,-3.1%[59 µM]
CCCCN1CC(=O)N2[C@H]3c4ccccc4OC[C@@H]3[C@H](C(=O)OCC)[C@]2(C)C1=O,x,x,-18.0%,-8.5%,44.6%,x
CCn1c(CC(=O)Nc2ccc(C)cc2)nnc1SCC(=O)NCc1ccccc1,15.0%,-2.5%,-8.1%,-4.5%,33.4%,20.1%[12.7 µM]
CCOC(=O)/C(C#N)=N/Nc1ccc(S(=O)(=O)N2CCc3ccccc32)cc1,14.2%,u,u,-1.7%,u,u
C/C(=C\c1ccccc1)CN1CCC(C(=O)N2CCC(C)CC2)CC1,-10.0%,u,-0.8%[11.4 µM],-21.5%,-29.7%,10µM*
COCCCn1c(-c2ccc(Cl)cc2)n[nH]c1=S,2.1%,-17.2%,7.94µM*,-12.1%,-10.8%,3.98µM*
O=C(O)[C@H]1CCCC[C@H]1C(=O)Nc1ccc(Nc2ccccc2)cc1,3.2%,-34.5%,-10.7%,-0.2%,12.8%,8.91µM*
NS(=O)(=O)c1ccc(NC(=O)CSc2nc3c(c(=O)[nH]2)CCCC3)cc1,15.5%,1.1%,-10.2%,-0.9%,7.5%,-7.0%[59 µM]
Cn1nnnc1Sc1ncnc2scc(-c3ccc(-c4ccccc4)cc3)c12,x,x,-15.1%,x,50.4%,x
O=C(Nc1ccc(N2CCOCC2)cc1)C1(S(=O)(=O)c2ccccc2)CC1,-4.4%,-22.9%,-19.4%,-8.3%,9.8%,u
CCCn1c(N)c(N(CCOC)C(=O)CCC2CCCCC2)c(=O)[nH]c1=O,x,13.1%,-13.5%,3.6%,26.6%,u
O=C1N=C(N2CCCC2)S/C1=C\c1ccccc1,20.5%,12.6%,56.2µM*,29.9µM*,-16.4%,-8.5%[59 µM]
Cc1c(NC(=O)CN2C(=O)NC(C)(c3ccc(OC(F)F)cc3)C2=O)c(=O)n(-c2ccccc2)n1C (stereo not drawn),x,0.6%,0.0%,-3.5%,19.7%,50.1µM*
